According to PubChem BioAssay:
Values joined by “and” are separate entries in the source; they are usually repeats but may differ in a detail not shown here. Equal values may be shown once. Active and inactive are the calls of the source.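 Rule for the calls: active = thallium flux through the channel raised or lowered by more than 3 SD from vehicle-only wells, actives on both sides; inactive = the rest.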

Test system: F380Y
Assay: modulators of BK channel variants, profiling panel, selectivity assay, cell-based, U2OS BacMam, thallium flux, beta subunits (AID 1259406);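 note: initial slope of Thallos dye fluorescence rise after thallium is added; log ratio against the mean of 0.3% DMSO vehicle wells on the same plate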
Conditions: at 30 µM

Row | SMILES | log fold change Tl+ flux
1 | c1cnc(N2CCN(Cc3ccc4c(c3)OCO4)CC2)nc1 | -0.0152 (inactive)
2 | O=C(CCNNC(=O)c1ccncc1)NCc1ccccc1 | 0.000985 (inactive)
3 | O=C(O)CCNC(=O)c1ccc(N=Nc2ccc(O)c(C(=O)O)c2)cc1 | -0.00418 (inactive)
4 | Cc1cccc(C)c1OCC(C)N (centres undefined) | -0.014 (inactive)
5 | CCOC(=O)c1ncn2c1CN(C)C(=O)c1cc(F)ccc1-2 | -0.0521 (inactive)
6 | CC(c1cc2ccccc2s1)N(O)C(N)=O (centres undefined) | -0.00504 (inactive)
7 | CCC(=O)O[C@]1(C(=O)SCF)[C@H](C)C[C@H]2[C@@H]3C[C@H](F)C4=CC(=O)C=C[C@]4(C)[C@@]3(F)[C@@H](O)C[C@@]21C | 0.0283 (inactive)
8 | Cc1[nH]cnc1CN1CCc2c(c3ccccc3n2C)C1=O | 0.0315 (inactive)
9 | CN(C)CCCSc1ccccc1NC(=O)/C=C/c1ccccc1 | 0.0773 (inactive)
10 | CN1CCC(=C2c3ccccc3CCc3sccc32)CC1 | -0.0249 (inactive)
11 | Cc1cn([C@H]2C=C[C@@H](CO)O2)c(=O)[nH]c1=O | -0.00288 (inactive) and 0.0465 (inactive)
12 | CCN1CCCC1CNC(=O)c1cc(S(=O)(=O)CC)c(N)cc1OC (centres undefined) | 0.00396 (inactive)
13 | O=C(NCCN1CCOCC1)c1ccc(Cl)cc1 | -0.0393 (inactive)
14 | CN(C)CC/C=C1/c2ccccc2COc2ccc(CC(=O)O)cc21 | 0.0275 (inactive)
15 | C#C[C@]1(O)CC[C@H]2[C@@H]3[C@H](C)CC4=C(CCC(=O)C4)[C@H]3CC[C@@]21C | 0.0382 (inactive)
16 | COc1ccc(CC2c3cc(OC)c(OC)cc3CC[N+]2(C)CCC(=O)OCCCCCOC(=O)CC[N+]2(C)CCc3cc(OC)c(OC)cc3C2Cc2ccc(OC)c(OC)c2)cc1OC (centres undefined) | -0.0106 (inactive)
17 | COc1ccccc1OCC(O)CN1CCN(CC(=O)Nc2c(C)cccc2C)CC1 (centres undefined) | 0.091 (inactive)
18 | NS(=O)(=O)Cc1noc2ccccc12 | 0.00455 (inactive)
19 | CC1CCN(CCCC(=O)c2ccc(F)cc2)CC1 | 0.0312 (inactive)
20 | Cc1ccc(NC(=O)c2ccc(CN3CCN(C)CC3)cc2)cc1Nc1nccc(-c2cccnc2)n1 | 0.141 (active)

Row | SMILES | log fold change Tl+ flux
21 | NC(=O)OCC(COC(N)=O)c1ccccc1 | -0.103 (inactive)
22 | COC(=O)C1=C(C)NC(C)=C(C(=O)O[C@@H]2CCCN(Cc3ccccc3)C2)[C@@H]1c1cccc([N+](=O)[O-])c1 | -0.0664 (inactive)
23 | Cn1c(NCCN(CCO)CCCc2ccc([N+](=O)[O-])cc2)cc(=O)n(C)c1=O | -0.0604 (inactive)
24 | CN(Cc1cnc2nc(N)nc(N)c2n1)c1ccc(C(=O)N[C@@H](CCC(=O)O)C(=O)O)cc1 | -0.0413 (inactive)
25 | O=C(O)/C=C/c1ccc(Cn2ccnc2)cc1 | 0.00524 (inactive)
26 | CCOC(=O)[C@H](CCc1ccccc1)N[C@@H](C)C(=O)N1[C@H](C(=O)O)C[C@@H]2CCC[C@@H]21 | -0.0209 (inactive) and 0.0487 (inactive)
27 | CCN(CC)CC1CCCCN1CC(=O)N1c2ccccc2C(=O)Nc2cccnc21 (centres undefined) | -0.00678 (inactive)
28 | CC(C)(O)c1ccccc1CC[C@@H](SCC1(CC(=O)O)CC1)c1cccc(/C=C/c2ccc3ccc(Cl)cc3n2)c1 | 0.278 (active)
29 | CC1(C)O[C@@H]2C[C@H]3[C@@H]4C[C@H](F)C5=CC(=O)C=C[C@]5(C)[C@@]4(F)[C@@H](O)C[C@]3(C)[C@]2(C(=O)CO)O1 | 0.2 (active)
30 | CCCN1CCCC[C@H]1C(=O)Nc1c(C)cccc1C | 0.0271 (inactive)
31 | C[C@@H]1C[C@H]2[C@@H]3C[C@H](F)C4=CC(=O)C(Cl)=C[C@]4(C)[C@@]3(F)[C@@H](O)C[C@]2(C)[C@@]1(O)C(=O)CO | 0.0685 (inactive)
32 | C#C[C@]1(O)CC[C@H]2[C@@H]3CCc4cc(O)ccc4[C@H]3CC[C@@]21C | 0.0259 (inactive)
33 | CN1CCN(C2=Nc3cc(F)ccc3Cc3ccccc32)CC1 | 0.06 (inactive)
34 | COc1cc(C(=O)NS(=O)(=O)c2ccccc2C)ccc1Cc1cn(C)c2ccc(NC(=O)OC3CCCC3)cc12 | 0.278 (active)
35 | CCOc1cc(CC(=O)N[C@@H](CC(C)C)c2ccccc2N2CCCCC2)ccc1C(=O)O | 0.252 (active)
36 | COc1cc(C(=O)NC2CCCNC2)cc(OC)c1OC (centres undefined) | -0.0595 (inactive)
37 | CC(=O)Oc1ccccc1C(=O)Nc1ncc([N+](=O)[O-])s1 | -0.199 (active)
38 | CCCc1c(OCCCCc2nn[nH]n2)ccc(C(C)=O)c1O | 0.0613 (inactive)
39 | CCOc1cc(N)c(Cl)cc1C(=O)NCC1CN(Cc2ccc(F)cc2)CCO1 (centres undefined) | -0.0328 (inactive)
